Results from PubChem BioAssay (NCATS).
Inconclusive results are not listed. Calls of active or inactive are those of the source. Calls follow the shape of the dose curve; as a rule, active = well fitted inhibition curve with a large enough effect; inconclusive = small, poorly fitted or top-dose-only effect; inactive = flat fitted curve, though single readings scatter.

Test system: CP211
Experiment: qHTS profiling for inhibitors of Plasmodium falciparum proliferation (AID 504749); also: nearly all actives have a fitted effect of over 60% in size;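 as to activity, negative = inhibition: 0% = DMSO vehicle and full inhibition = artemisinin control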
Conditions: P. falciparum in erythrocytes, SYBR Green DNA, 72 h; series mostly up to 28.7 µM; activity, negative = inhibition: at the top concentration
In short: (§1)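 Quantitative HTS: compounds pinned into medium, infected erythrocytes added (0.3% parasitemia, 2.5% hematocrit), 72 h culture at 37 C under 5% CO2. Saponin/Triton lysis with SYBR Green I, overnight RT, then fluorescence read.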
Potency is read from the fitted curve at half-maximal effect.

SMILES	activity, negative = inhibition	Potency
COc1ccc([C@@H]2CNC(=O)C2)cc1OC1CCCC1	1.21% [at 12.8 µM] (inactive)	
Nc1nc2c(c(=O)[nH]1)N(C=O)[C@H](CNc1ccc(C(=O)N[C@@H](CCC(=O)O)C(=O)O)cc1)CN2	-17.7% [at 12.8 µM] (inactive)	
CCC(C(=O)O)C1CCC(C)C(C(C)C(O)C(C)C(=O)C(CC)C2OC3(C=CC(O)[C@@]4(CC[C@](C)(C5CC[C@@](O)(CC)C(C)O5)O4)O3)C(C)CC2C)O1 (stereo not given in full)		536 nM (active)

Test system: CP215
Experiment: as above
Conditions: P. falciparum in erythrocytes, SYBR Green DNA, 72 h; series mostly up to 28.7 µM; activity, negative = inhibition: at the top concentration
In short: as §1

SMILES	activity, negative = inhibition	Potency
COc1ccc([C@@H]2CNC(=O)C2)cc1OC1CCCC1	0.199% [at 12.8 µM] (inactive)	
Nc1nc2c(c(=O)[nH]1)N(C=O)[C@H](CNc1ccc(C(=O)N[C@@H](CCC(=O)O)C(=O)O)cc1)CN2	8.05% [at 12.8 µM] (inactive)	
CCC(C(=O)O)C1CCC(C)C(C(C)C(O)C(C)C(=O)C(CC)C2OC3(C=CC(O)[C@@]4(CC[C@](C)(C5CC[C@@](O)(CC)C(C)O5)O4)O3)C(C)CC2C)O1 (stereo not given in full)		675 nM (active)

Test system: CP217
Experiment: as above
Conditions: P. falciparum in erythrocytes, SYBR Green DNA, 72 h; series mostly up to 28.7 µM; activity, negative = inhibition: at the top concentration
In short: as §1

SMILES	activity, negative = inhibition	Potency
COc1ccc([C@@H]2CNC(=O)C2)cc1OC1CCCC1	-1.31% [at 12.8 µM] (inactive)	
Nc1nc2c(c(=O)[nH]1)N(C=O)[C@H](CNc1ccc(C(=O)N[C@@H](CCC(=O)O)C(=O)O)cc1)CN2	0.981% [at 12.8 µM] (inactive)	
CCC(C(=O)O)C1CCC(C)C(C(C)C(O)C(C)C(=O)C(CC)C2OC3(C=CC(O)[C@@]4(CC[C@](C)(C5CC[C@@](O)(CC)C(C)O5)O4)O3)C(C)CC2C)O1 (stereo not given in full)		1120 nM (active)

Test system: CP237
Experiment: as above
Conditions: P. falciparum in erythrocytes, SYBR Green DNA, 72 h; series mostly up to 28.7 µM; activity, negative = inhibition: at the top concentration
In short: as §1

SMILES	activity, negative = inhibition	Potency
COc1ccc([C@@H]2CNC(=O)C2)cc1OC1CCCC1	2.67% [at 12.8 µM] (inactive)	
Nc1nc2c(c(=O)[nH]1)N(C=O)[C@H](CNc1ccc(C(=O)N[C@@H](CCC(=O)O)C(=O)O)cc1)CN2	3% [at 12.8 µM] (inactive)	
CCC(C(=O)O)C1CCC(C)C(C(C)C(O)C(C)C(=O)C(CC)C2OC3(C=CC(O)[C@@]4(CC[C@](C)(C5CC[C@@](O)(CC)C(C)O5)O4)O3)C(C)CC2C)O1 (stereo not given in full)		447 nM (active)

Test system: CP238
Experiment: as above
Conditions: P. falciparum in erythrocytes, SYBR Green DNA, 72 h; series mostly up to 28.7 µM; activity, negative = inhibition: at the top concentration
In short: as §1

SMILES	activity, negative = inhibition	Potency
COc1ccc([C@@H]2CNC(=O)C2)cc1OC1CCCC1	0.666% [at 12.8 µM] (inactive)	
Nc1nc2c(c(=O)[nH]1)N(C=O)[C@H](CNc1ccc(C(=O)N[C@@H](CCC(=O)O)C(=O)O)cc1)CN2	-5.73% [at 12.8 µM] (inactive)	
CCC(C(=O)O)C1CCC(C)C(C(C)C(O)C(C)C(=O)C(CC)C2OC3(C=CC(O)[C@@]4(CC[C@](C)(C5CC[C@@](O)(CC)C(C)O5)O4)O3)C(C)CC2C)O1 (stereo not given in full)		1120 nM (active)
